Laboratory results from PubChem BioAssay (NCATS).
Records with an inconclusive call do not appear. Calls of active or inactive are those of the source. Unless noted, the call rests on the fitted dose curve; in most records, active means well fitted curve in the direction sought with a large enough effect; inconclusive means small, poorly fitted or top-dose-only effect, or another doubt; inactive means no such curve, though single readings can be large; an effect the other way counts as inactive or inconclusive.

Key:
[1] = qHTS for Inhibitors of Plasmodium falciparum (DD2) proliferation (AID 504314);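 further: parasite DNA measured by SYBR Green fluorescence after red cell lysis; plate controls were DMSO vehicle for no effect and artemisinin wells for full effect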
In short: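 Erythrocytes infected with P. falciparum (0.3% parasitemia, 2.5% hematocrit final) were incubated with compounds for 72 h at 37C, 5% CO2. Parasite DNA was detected by SYBR Green I fluorescence after saponin/Triton lysis, normalized to artemisinin (0.29 uM) and DMSO controls.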

[2] = qHTS for Inhibitors of Plasmodium falciparum (GB4) proliferation (AID 504315);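 further: 0% = DMSO vehicle and -100% = 0.29 µM artemisinin control; nearly all actives have a fitted effect of over 50% in size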
In short: (§1)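 Erythrocytes infected with P. falciparum line (0.3% parasitemia, 2.5% hematocrit final) incubated with compounds 72 h at 37 °C, 5% CO2; SYBR Green lysis buffer added, fluorescence read next day. Normalized to 0.29 uM artemisinin and DMSO.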

[3] = qHTS for Inhibitors of Plasmodium falciparum (7G8) proliferation (AID 504316);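 further: series mostly up to about 6.7 µM; 0% = DMSO vehicle and -100% = 0.29 µM artemisinin full kill; nearly all actives have a fitted effect of over 65% in size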
In short: as §1

[4] = qHTS for Inhibitors of Plasmodium falciparum (HB3) proliferation (AID 504318);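 further: 0% = DMSO vehicle and -100% = artemisinin control; nearly all actives have a fitted effect of over 60% in size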
In short: as §1

[5] = qHTS for Inhibitors of Plasmodium falciparum (CP250) proliferation (AID 504320);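 further: plate controls were DMSO vehicle for no effect and 0.29 µM artemisinin control for full effect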
In short: as §1

[6] = molecular target: Atrial natriuretic peptide receptor 1 (Homo sapiens) (UniProt P16066); experiment: Natriuretic polypeptide receptor (hNpr1) antagonism - Pilot CMLD screen (AID 1347052; calls by dose curve;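 further: HEK293 cells with hNpr1 stimulated by hNppA peptide at 0.1 nM; cGMP level read as GloSensor luciferase luminescence after agonist stimulation; series mostly up to about 9.2 µM; on the % scale 0 is the no-effect control and ±100 the full control effect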)
Sequence of Atrial natriuretic peptide receptor 1 (Homo sapiens) (P16066 whole entry, looked up): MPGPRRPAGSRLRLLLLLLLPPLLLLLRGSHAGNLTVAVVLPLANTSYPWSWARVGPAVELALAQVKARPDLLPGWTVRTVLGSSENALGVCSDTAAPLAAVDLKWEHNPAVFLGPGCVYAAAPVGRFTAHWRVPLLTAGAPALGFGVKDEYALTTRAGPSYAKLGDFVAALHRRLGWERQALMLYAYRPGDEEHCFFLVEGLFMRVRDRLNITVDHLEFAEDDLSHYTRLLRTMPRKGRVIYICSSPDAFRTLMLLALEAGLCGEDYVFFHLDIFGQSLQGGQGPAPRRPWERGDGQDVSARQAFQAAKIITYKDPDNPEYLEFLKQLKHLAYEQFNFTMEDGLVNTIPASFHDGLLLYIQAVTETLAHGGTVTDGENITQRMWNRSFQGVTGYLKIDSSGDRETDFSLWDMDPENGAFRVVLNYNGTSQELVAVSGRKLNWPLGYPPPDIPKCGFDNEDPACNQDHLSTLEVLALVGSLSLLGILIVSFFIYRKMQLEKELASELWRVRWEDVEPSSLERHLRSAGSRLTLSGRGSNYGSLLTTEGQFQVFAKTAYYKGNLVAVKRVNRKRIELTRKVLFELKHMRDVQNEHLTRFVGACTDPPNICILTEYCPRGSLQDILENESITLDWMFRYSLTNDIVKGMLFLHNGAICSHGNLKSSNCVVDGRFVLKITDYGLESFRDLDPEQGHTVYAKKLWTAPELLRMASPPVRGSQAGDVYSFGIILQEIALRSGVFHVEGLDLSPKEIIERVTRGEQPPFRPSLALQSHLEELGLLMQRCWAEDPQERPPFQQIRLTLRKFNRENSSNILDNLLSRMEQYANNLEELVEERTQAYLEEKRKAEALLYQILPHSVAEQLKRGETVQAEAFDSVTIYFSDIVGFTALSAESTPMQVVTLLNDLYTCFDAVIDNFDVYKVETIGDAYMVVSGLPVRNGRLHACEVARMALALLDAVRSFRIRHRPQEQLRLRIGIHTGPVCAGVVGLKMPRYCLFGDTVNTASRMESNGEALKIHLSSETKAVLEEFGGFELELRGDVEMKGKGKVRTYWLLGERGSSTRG

Cc1ccc([S+](=O)([O-])N[C@@H]2COC(=O)CC=C[C@H](C)COC(=O)N[C@@H](C)C(=O)CC=C[C@H]2C)cc1
inactive: Potency [1] | Potency [2] | Potency [3] | Potency [4] | Potency [5] | Potency [6]

C=C(C(C)=O)C(O)c1ccc(Cl)cc1 (configuration not stated)
inactive: Potency [1] | Potency [2] | Potency [3] | Potency [4] | Potency [5] | Potency [6]

COC(=O)c1nnc(SC)nc1C(=O)OC
inactive: Potency [1] | Potency [2] | Potency [3] | Potency [4] | Potency [5] | Potency [6]

O=P1(O)Oc2c(c(-c3ccccc3)cc3ccc4ccccc4c23)-c2c(-c3ccccc3)cc3ccc4ccccc4c3c2O1
inactive: Potency [1] | Potency [2] | Potency [3] | Potency [4] | Potency [5] | Potency [6]

CC(=O)C1=C(C)N(Cc2ccccc2)C(=O)NC1c1cccc(C(F)(F)F)c1 (configuration not stated)
inactive: Potency [1] | Potency [2] | Potency [3] | Potency [4] | Potency [5] | Potency [6]

C=CCOC(=O)C(C(=O)CC)[C@@H](NC(=O)OC)c1ccc(F)cc1 (some centres not stated)
inactive: Potency [1] | Potency [2] | Potency [3] | Potency [4] | Potency [5] | Potency [6]

CCN1C(=O)[C@H]2[C@H]3C(=CC[C@@H]2C1=O)C1(OCCCO1)[C@@H]1O[C@H]1[C@H]3O
inactive: Potency [1] | Potency [2] | Potency [3] | Potency [4] | Potency [5] | Potency [6]

COC(=O)C1=C(C)N(Cc2ccccc2)C(=NCc2ccc(OC)cc2)NC1c1ccccc1 (configuration not stated)
inactive: Potency [1] | Potency [2] | Potency [3] | Potency [4] | Potency [5] | Potency [6]

C[C@@H]1CC2CCC[C@@H]2[C@]2(O1)C(=O)Nc1cccc(Br)c12 (some centres not stated)
inactive: Potency [1] | Potency [2] | Potency [3] | Potency [4] | Potency [5] | Potency [6]

CCN1C(=O)NC(CCc2ccccc2)C(C(=O)OC)=C1C (configuration not stated)
inactive: Potency [1] | Potency [2] | Potency [3] | Potency [4] | Potency [5] | Potency [6]

CCOC(=O)C1=CN(CCC=C(C)C)C(=O)N(C(C)=O)C1c1ccccc1 (configuration not stated)
inactive: Potency [1] | Potency [2] | Potency [3] | Potency [4] | Potency [5] | Potency [6]

COC(=O)CCC(=O)OC1(C)C(=O)C2=COC(c3ccc(OC)cc3)=CC2=C(Br)C1=O (configuration not stated)
inactive: Potency [1] | Potency [2] | Potency [3] | Potency [4] | Potency [5] | Potency [6]

CC(C)C(=O)NC(=O)[C@@H]1CCCN1C(=O)C=Cc1ccccc1
inactive: Potency [1] | Potency [2] | Potency [3] | Potency [4] | Potency [5] | Potency [6]

C=CC1=C2C=C(C3CC3)N(C3CCCC3)C=C2C(=O)C(C)(OC(=O)c2ccco2)C1=O (configuration not stated)
inactive: Potency [1] | Potency [2] | Potency [3] | Potency [4] | Potency [5] | Potency [6]

C=CCOC(=O)NC(c1ccc(F)c(F)c1)C(C(=O)COC)C(=O)OC (configuration not stated)
inactive: Potency [1] | Potency [2] | Potency [3] | Potency [4] | Potency [5] | Potency [6]

CC[C@H](C)[C@@H](NC(=O)O[C@@H]1C(=O)c2cc(OC)ccc2O[C@H]1c1ccc(OC)c(Br)c1)C(=O)OC
inactive: Potency [1] | Potency [2] | Potency [3] | Potency [4] | Potency [5] | Potency [6]

CC1(OC(=O)C2CCCC2)C(=O)C=C2C=C(c3ccsc3)N(CC3CC3)C=C2C1=O (configuration not stated)
inactive: activity, negative = inhibition [1] -6.74% [at 1.12 µM] | Potency [2] | Potency [3] | Potency [4] | Potency [5] | Potency [6]

CCN1C(=NCCOC)N[C@@H](c2ccccc2)[C@H](C(=O)OC)[C@H]1C
inactive: Potency [1] | Potency [2] | Potency [3] | Potency [5] | Potency [6]
